According to PubChem BioAssay AID1159580 (chemical genetic matrix, 2015):
Where “and” joins values, the source holds several entries; their conditions need not be identical. Identical values can stand only once. Out of some 5,500 compounds screened, about 2,000 (36%) were called active. Roughly 18% stayed inconclusive and do not appear here. Rule as the data show it: active = normalized growth mostly below about 0.91 (no sharp cut-off); inconclusive = no clear call, values can overlap the other calls; inactive = mostly above about 0.92. Some of the results follow.

Experiment: chemical genetic growth profiling, strain panel (AID 1159580);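 also: tested at 20 µM; growth read once vehicle control cultures reached saturation at 30 °C; 1 = growth at the plate median or of vehicle wells; lower values mean less growth of the strain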
Conditions: S. cerevisiae deletion strains, growth OD

Measured: normalized growth

C[N+]1(C)C2CC(OC(=O)[C@@H](CO)c3ccccc3)CC1C1OC12 (some centres not stated)
inactive: locus YAL021C, strain ccr4, stronger effect = lower value 0.987 | locus YAL026C, strain drs2, stronger effect = lower value 0.999 | locus YAL030W, strain snc1, stronger effect = lower value 0.968 | locus YBL061C, strain skt5, stronger effect = lower value 0.98 | locus YBR009C, strain hhf1, stronger effect = lower value 0.955 | locus YBR021W, strain FUR4, stronger effect = lower value 1.04 | locus YBR023C, strain chs3, stronger effect = lower value 0.958 | locus YBR171W, strain sec66, stronger effect = lower value 0.951 | locus YBR229C, strain ROT2, stronger effect = lower value 1.01 | locus YBR231C, strain swc5, stronger effect = lower value 0.982 | locus YBR279W, strain paf1, stronger effect = lower value 0.986 | locus YCL011C, strain gbp2, stronger effect = lower value 0.923 | locus YCL016C, strain dcc1, stronger effect = lower value 0.932 | locus YCL029C, strain bik1, stronger effect = lower value 1 | locus YCL061C, strain MRC1, stronger effect = lower value 0.977 | locus YCL069W, strain vba3, stronger effect = lower value 0.974 | locus YCR088W, strain abp1, stronger effect = lower value 0.989 | locus YDL005C, strain med2, stronger effect = lower value 0.989 | locus YDL035C, strain GPR1, stronger effect = lower value 1.02 | locus YDL040C, strain nat1, stronger effect = lower value 0.994 | locus YDL074C, strain BRE1, stronger effect = lower value 1.05 | locus YDL101C, strain DUN1, stronger effect = lower value 1.01 | locus YDL185W, strain tfp1, stronger effect = lower value 1.01 | locus YDL192W, strain arf1, stronger effect = lower value 1.03 | locus YDR001C, strain nth1, stronger effect = lower value 0.975 | locus YDR069C, strain doa4, stronger effect = lower value 0.977 | locus YDR101C, strain arx1, stronger effect = lower value 0.99 | locus YDR137W, strain rgp1, stronger effect = lower value 0.924 | locus YDR159W, strain sac3, stronger effect = lower value 1 | locus YDR162C, strain NBP2, stronger effect = lower value 1.02 | locus YDR195W, strain ref2 1.01 | locus YDR297W, strain sur2, stronger effect = lower value 0.976 | locus YDR318W, strain mcm21, stronger effect = lower value 1.03 | locus YDR334W, strain swr1, stronger effect = lower value 0.933 | locus YDR335W, strain msn5, stronger effect = lower value 0.968 | locus YDR388W, stronger effect = lower value 1.01 | locus YDR392W, strain spt3, stronger effect = lower value 0.934 | locus YDR502C, strain sam2, stronger effect = lower value 1.03 | locus YEL003W, strain gim4, stronger effect = lower value 0.996 | locus YEL037C, strain rad23, stronger effect = lower value 0.982 | locus YEL061C, strain CIN8 (second series), stronger effect = lower value 0.98 | locus YEL061C, strain CIN8, stronger effect = lower value 1.05 | locus YER015W, strain faa2, stronger effect = lower value 0.986 | locus YER016W, strain bim1, stronger effect = lower value 0.997 | locus YER110C, stronger effect = lower value 1.02 | locus YER111C, strain swi4, stronger effect = lower value 0.985 | locus YER155C, strain BEM2 (second series), stronger effect = lower value 1.02 | locus YER155C, strain BEM2, stronger effect = lower value 1.01 | locus YER167W, strain BCK2, stronger effect = lower value 1.03 | locus YFR010W, strain ubp6, stronger effect = lower value 0.978 | locus YGL078C, strain dbp3, stronger effect = lower value 1.01 | locus YGL086W, strain mad1, stronger effect = lower value 1 | locus YGL167C, strain pmr1, stronger effect = lower value 0.964 | locus YGL173C, strain kem1, stronger effect = lower value 0.969 | locus YGL227W, strain vid30, stronger effect = lower value 0.978 | locus YGL240W, strain doc1, stronger effect = lower value 1 | locus YGL248W, strain PDE1, stronger effect = lower value 1.01 | locus YGL253W, strain hxk2, stronger effect = lower value 0.97 | locus YGR135W, strain pre9, stronger effect = lower value 1.06 | locus YGR229C, strain SMI1, stronger effect = lower value 1.05 | locus YGR252W, strain gcn5, stronger effect = lower value 1.05 | locus YHR013C, strain ard1, stronger effect = lower value 0.957 | locus YHR027C, strain rpn1, stronger effect = lower value 0.957 | locus YHR030C, strain SLT2, stronger effect = lower value 1.02 and 1.03 | locus YHR079C, strain IRE1 (second series), stronger effect = lower value 1.02 | locus YHR079C, strain IRE1, stronger effect = lower value 1.03 | locus YHR094C, strain hxt1, stronger effect = lower value 1.01 | locus YHR129C, strain ARP1, stronger effect = lower value 1.01 | locus YHR142W, strain chs7, stronger effect = lower value 0.916 | locus YHR200W, strain rpn10, stronger effect = lower value 1.02 | locus YIL066C, strain RNR3, stronger effect = lower value 1.01 | locus YIL073C, strain SPO22, stronger effect = lower value 1.07 | locus YIL125W, strain kgd1, stronger effect = lower value 1.01 | locus YIR030C, strain dcg1, stronger effect = lower value 1.02 | locus YJL092W, strain hpr5, stronger effect = lower value 0.969 | locus YJL095W, strain BCK1 (second series), stronger effect = lower value 0.974 | locus YJL095W, strain BCK1, stronger effect = lower value 1.02 and 1.01 | locus YJL115W, strain asf1, stronger effect = lower value 0.958 | locus YJL129C, strain trk1, stronger effect = lower value 0.976 | locus YJL134W, strain LCB3, stronger effect = lower value 1 | locus YJL154C, strain vps35, stronger effect = lower value 0.975 | locus YJL164C, strain tpk1, stronger effect = lower value 1 | locus YJL166W, strain qcr8, stronger effect = lower value 0.959 | locus YJL168C, strain set2, stronger effect = lower value 1.01 | locus YJL187C, strain SWE1 (second series), stronger effect = lower value 1.01 | locus YJL187C, strain SWE1, stronger effect = lower value 0.976 | locus YJR043C, strain POL32, stronger effect = lower value 1.02
